# Several values for one entry are separate records, joined by “and”; a condition that tells them apart may be missing. Equal entries are not always repeated. The whole screen tested about 190,000 compounds, of which about 6,900 (3.6%) were called active. No stated cut-off is given here; in the data, active means inhibition above about 50%; inactive means the rest. The sample as a whole holds a higher share of actives than the screen did.
# Target: Huntingtin (Homo sapiens) (UniProt P42858)
# Assay: mutant huntingtin-calmodulin interaction inhibitors – biochemical, AlphaScreen, primary screen (AID 1671202);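 on inhibition: 0% = both proteins with DMSO and 100% = one protein alone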
# Conditions: AlphaScreen His-mHTT/GST-CaM binding, luminescence; at 15 µM, hits give high values
# Huntingtin (Homo sapiens), sequence (P42858 whole entry, looked up, stated change not applied): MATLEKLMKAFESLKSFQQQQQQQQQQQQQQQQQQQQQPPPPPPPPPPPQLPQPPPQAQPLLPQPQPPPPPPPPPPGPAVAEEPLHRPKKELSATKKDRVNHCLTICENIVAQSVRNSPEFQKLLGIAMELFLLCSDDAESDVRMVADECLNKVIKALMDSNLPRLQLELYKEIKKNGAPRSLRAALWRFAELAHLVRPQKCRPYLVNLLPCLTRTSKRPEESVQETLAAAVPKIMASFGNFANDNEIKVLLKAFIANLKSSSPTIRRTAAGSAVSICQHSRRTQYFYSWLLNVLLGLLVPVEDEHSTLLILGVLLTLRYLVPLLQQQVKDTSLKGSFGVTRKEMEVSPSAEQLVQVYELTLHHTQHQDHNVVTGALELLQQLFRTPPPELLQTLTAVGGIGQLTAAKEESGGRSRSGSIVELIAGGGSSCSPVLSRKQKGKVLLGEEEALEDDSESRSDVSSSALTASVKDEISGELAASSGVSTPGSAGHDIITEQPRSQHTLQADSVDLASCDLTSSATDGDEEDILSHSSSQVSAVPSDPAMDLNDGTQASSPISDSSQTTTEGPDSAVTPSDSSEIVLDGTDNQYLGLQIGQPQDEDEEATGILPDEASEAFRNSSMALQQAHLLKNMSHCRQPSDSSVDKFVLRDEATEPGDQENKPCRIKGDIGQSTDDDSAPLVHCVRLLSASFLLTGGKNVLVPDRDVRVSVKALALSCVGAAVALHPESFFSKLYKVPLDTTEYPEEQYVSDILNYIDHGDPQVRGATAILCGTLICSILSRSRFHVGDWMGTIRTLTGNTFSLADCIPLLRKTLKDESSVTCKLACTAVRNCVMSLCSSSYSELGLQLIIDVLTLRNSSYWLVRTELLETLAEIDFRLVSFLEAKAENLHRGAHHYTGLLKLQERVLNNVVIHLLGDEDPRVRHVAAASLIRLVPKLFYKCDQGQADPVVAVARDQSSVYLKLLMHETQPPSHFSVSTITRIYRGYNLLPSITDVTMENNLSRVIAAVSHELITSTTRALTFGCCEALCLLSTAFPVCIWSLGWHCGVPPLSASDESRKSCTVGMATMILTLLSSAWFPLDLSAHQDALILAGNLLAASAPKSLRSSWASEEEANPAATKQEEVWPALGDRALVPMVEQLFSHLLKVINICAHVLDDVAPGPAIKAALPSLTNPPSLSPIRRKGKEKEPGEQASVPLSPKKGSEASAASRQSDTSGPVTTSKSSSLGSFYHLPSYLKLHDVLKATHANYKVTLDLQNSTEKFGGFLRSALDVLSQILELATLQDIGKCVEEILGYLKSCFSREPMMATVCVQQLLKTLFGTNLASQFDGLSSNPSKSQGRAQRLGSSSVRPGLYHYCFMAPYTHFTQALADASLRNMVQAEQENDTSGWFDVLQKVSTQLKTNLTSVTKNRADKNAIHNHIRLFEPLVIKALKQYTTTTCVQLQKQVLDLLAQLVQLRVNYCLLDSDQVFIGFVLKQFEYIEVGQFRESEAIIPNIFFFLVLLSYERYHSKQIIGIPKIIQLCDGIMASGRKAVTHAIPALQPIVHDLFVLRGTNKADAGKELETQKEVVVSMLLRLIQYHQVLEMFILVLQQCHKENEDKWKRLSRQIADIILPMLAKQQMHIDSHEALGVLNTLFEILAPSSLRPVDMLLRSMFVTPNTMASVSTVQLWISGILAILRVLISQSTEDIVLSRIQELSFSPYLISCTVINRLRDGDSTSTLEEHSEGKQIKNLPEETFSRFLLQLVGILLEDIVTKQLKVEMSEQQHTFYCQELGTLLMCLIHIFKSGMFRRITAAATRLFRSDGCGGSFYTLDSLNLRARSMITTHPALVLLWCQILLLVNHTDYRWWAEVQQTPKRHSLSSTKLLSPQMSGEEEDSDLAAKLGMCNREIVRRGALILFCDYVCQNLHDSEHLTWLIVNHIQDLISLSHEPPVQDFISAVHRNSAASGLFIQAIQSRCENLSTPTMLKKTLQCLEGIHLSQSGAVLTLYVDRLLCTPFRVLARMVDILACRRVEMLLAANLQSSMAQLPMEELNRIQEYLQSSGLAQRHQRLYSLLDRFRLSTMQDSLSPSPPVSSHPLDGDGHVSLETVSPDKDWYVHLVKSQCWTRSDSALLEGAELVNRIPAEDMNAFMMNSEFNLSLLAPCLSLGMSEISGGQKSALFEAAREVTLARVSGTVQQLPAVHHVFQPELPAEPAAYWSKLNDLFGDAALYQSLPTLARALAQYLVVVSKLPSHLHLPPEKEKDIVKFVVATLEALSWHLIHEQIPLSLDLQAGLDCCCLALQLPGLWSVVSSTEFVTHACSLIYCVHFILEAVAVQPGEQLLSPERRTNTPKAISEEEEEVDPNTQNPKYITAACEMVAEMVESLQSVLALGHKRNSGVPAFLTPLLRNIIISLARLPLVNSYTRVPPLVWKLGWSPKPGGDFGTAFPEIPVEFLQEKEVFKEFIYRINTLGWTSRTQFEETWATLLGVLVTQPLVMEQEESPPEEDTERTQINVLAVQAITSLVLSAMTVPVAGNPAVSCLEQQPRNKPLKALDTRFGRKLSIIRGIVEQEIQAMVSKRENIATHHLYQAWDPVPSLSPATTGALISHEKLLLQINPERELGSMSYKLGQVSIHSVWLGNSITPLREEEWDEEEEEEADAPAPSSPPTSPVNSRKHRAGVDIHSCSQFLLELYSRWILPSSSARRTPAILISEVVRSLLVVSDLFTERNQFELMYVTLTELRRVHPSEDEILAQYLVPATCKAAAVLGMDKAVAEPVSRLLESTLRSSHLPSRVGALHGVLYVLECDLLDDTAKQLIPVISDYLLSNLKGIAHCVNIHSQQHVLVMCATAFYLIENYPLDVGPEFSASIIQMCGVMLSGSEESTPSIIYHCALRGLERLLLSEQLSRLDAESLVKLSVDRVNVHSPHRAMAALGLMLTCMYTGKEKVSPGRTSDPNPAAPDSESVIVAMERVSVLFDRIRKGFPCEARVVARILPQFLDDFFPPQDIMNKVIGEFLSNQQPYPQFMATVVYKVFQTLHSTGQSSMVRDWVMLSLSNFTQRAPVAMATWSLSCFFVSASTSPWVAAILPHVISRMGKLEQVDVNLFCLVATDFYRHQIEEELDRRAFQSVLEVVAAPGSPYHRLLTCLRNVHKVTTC
row,SMILES,inhibition
1,COc1cccc(C2Nc3ccc(C(=O)O)cc3C3C=CCC32)c1OC (centres undefined),15% (inactive)
2,CC(=O)Nc1cccc(N=Cc2ccc(Cl)cc2Cl)c1,-2% (inactive)
3,COc1ccc(N=Cc2ccc(Cl)c([N+](=O)[O-])c2)cc1OC,57% (active)
4,O=C1C[C@@H]2c3c(cccc3CN1Cc1ccccc1)C[C@@H](O)[C@H]2O,1.6% (inactive)
5,CCCNc1cc(N2CCC(CCC(=O)NCc3ccccn3)CC2)ncn1,1.6% (inactive)
6,Cc1cccc(C(=O)N2CCCC(C(=O)NC3CCCC3)C2)c1 (centres undefined),25.1% (inactive)
7,CCOc1cc(/C=C2\C(=O)NC(=O)N(c3ccc(Br)cc3)C2=O)ccc1O,5% (inactive)
8,CN(C)c1ncccc1NC(=O)c1ccc(C#N)cc1,4.1% (inactive)
9,CCN(CC)C(=O)CSc1nnc(NC(C)=O)s1,-5.1% (inactive)
10,COCc1cc(C)nc2sc(C3=NC(C)(C)Cc4ccccc43)c(N)c12,58% (active)
11,Clc1ccc(Cl)c(-c2ccc(CNC3CC3)o2)c1,-25.6% (inactive)
12,Cc1ccc(C(=O)Nc2ccc(N(C)C)cc2)cc1C,59.4% (active)
13,CN(Cc1ccccc1)C(=O)c1ccc(N2CC3CC(C2)c2cccc(=O)n2C3)c([N+](=O)[O-])c1 (centres undefined),9% (inactive)
14,CC(=O)NC(=Nc1nc(C)cc(C)n1)Nc1cccc(C)c1C,0% (inactive)
15,CCn1cc(CCNC(C)=O)c2cccnc21,-8.1% (inactive)
16,CCCCOc1ccc(C(=O)Nc2nnc(-c3ccncc3)o2)cc1,40.2% (inactive)
17,O=C(NCCc1ccccc1)c1cc2n(n1)CCCN(Cc1ccc(F)cc1)C2=O,3.53% (inactive)
18,O=[N+]([O-])c1ccccc1/C=C/CN1CCN(c2ccccc2)CC1,32.8% (inactive)
19,COc1ccc(C2CC(c3ccccc3)=NN2C(=O)c2ccc(Br)o2)cc1 (centres undefined),-1% (inactive)
20,CCOc1cc(/C=C2\C(=O)ON=C2C)cc(Br)c1OCc1ccccc1F,51% (active)
21,COc1ccccc1CC(=O)N1CCCC2(C1)Nc1cccnc1NC2=NC1CCCC1 (centres undefined),16.8% (inactive)
22,Clc1ncnc2sc3c(c12)CCCCC3,-7.58% (inactive)
23,CC1C(=O)N(c2ccc(Br)cc2)CCN1C(=O)C1CCCC1 (centres undefined),-6.1% (inactive)
24,COc1ccc(-c2ccc(CN3C(C(C)C)C(=O)N(Cc4cn(CC5CCCCC5)nn4)CCS3(=O)=O)cc2)cn1 (centres undefined),29.4% (inactive)

row,SMILES,inhibition
1,CCOc1ccc2nc(C(=O)Nc3ccc(Br)cc3)sc2c1,-2% (inactive)
2,CCCn1c(=O)c2sc(N3CCCC3)nc2n(CC(=O)Nc2cc(F)cc(F)c2)c1=O,-10.6% (inactive)
3,COc1ccc(C2=N/C(=C\c3ccc(Cl)cc3)C(=O)O2)cc1OC,-4% (inactive)
4,O=C(CSC1=Nc2ccccc2C2=NC(Cc3ccccc3)C(=O)N12)c1ccc(O)c(O)c1 (centres undefined),57% (active)
5,O=C(Nc1ccccc1I)c1ccccc1F,-15.8% (inactive) and -24% (inactive)
6,O=C(N/N=C/C=C\c1ccco1)c1ccco1,inactive
7,CCOc1ccc(-n2c(SCC(=O)NC3CCCCC3)nc3n[nH]c(C)c3c2=N)cc1,10% (inactive)
8,CCCCCCOc1ccc(NC(=O)CC2SC(=N)NC2=O)cc1 (centres undefined),1% (inactive)
9,O=C(CCc1ccccc1)N1N=C(c2cccc([N+](=O)[O-])c2)CC1(O)C(F)(F)F (centres undefined),26% (inactive)
10,N#CC1=C(N)N2CCN3C(N)=C(C#N)C1(c1ccccc1)C23c1ccccc1 (centres undefined),21% (inactive)
11,O=C(C1CCCN(Cc2c[nH]c3ccccc23)C1)N1CCCCCC1 (centres undefined),11.1% (inactive)
12,CC(C)Cn1cc(C(=O)NC2CCCCCC2)c2c3ccccc3n(C)c2c1=O,1% (inactive)
13,O=C(c1ccco1)N1CCCC(c2nncn2-c2ccccc2)C1 (centres undefined),8.27% (inactive)
14,Cc1ccc(C)c(NC(=O)N2CCc3c(c(COCc4cccc(F)c4)nn3C)C2)c1,23.8% (inactive)
15,Cc1cc(OCC(=O)Nc2c(C)cccc2C)ccc1Cl,-6.2% (inactive)
16,CCN(CC)S(=O)(=O)N(CC(=O)NC(C)(C)C)Cc1ccc(F)cc1,-4% (inactive)
17,CCN(CC)S(=O)(=O)N1CCC(C(=O)NCc2cccnc2)CC1,-11% (inactive)
18,O=C(CCn1c(=O)c2sccc2n(Cc2cccc(Cl)c2)c1=O)NCc1ccccc1,-2% (inactive)
19,NS(=O)(=O)c1ccc(NC(=O)CSc2nc3sc4c(c3c(=O)[nH]2)CCC4)cc1,5% (inactive)
20,Cc1ccc2c(c1)C(=O)NC1(CCN(C(=O)c3ccc(C(F)(F)F)cc3)CC1)N2C,4.4% (inactive)
21,COc1ccc(C=CC(=O)NCCN2CCn3cc(OC)c(=O)cc3C2=O)cc1OC,-2.5% (inactive)
22,O=C(Cn1ncn2nc(-c3ccc(Cl)cc3)cc2c1=O)Nc1ccccc1C(F)(F)F,-7.9% (inactive)
23,Cc1ccc2nc(C(=O)NCc3cc(F)ccc3F)cn2c1,-9% (inactive)
24,Cc1cc(C(=O)N2CC(C(=O)N3CCN(c4ccc(Cl)c(Cl)c4)CC3)C2)no1,66.7% (active)

row,SMILES,inhibition
1,COc1cccc(C=C2Oc3c(ccc4c3CN(Cc3cc(OC)c(OC)c(OC)c3)CO4)C2=O)c1,56.5% (active)
2,CC(C)NC(=O)N1CCCC(c2cccc(C(=O)N3CCN(c4ccccc4)CC3)c2)C1 (centres undefined),51.8% (active)
3,COc1cc(NS(=O)(=O)c2ccc(Nc3nc(-c4cccnc4)cs3)cc2)nc(OC)n1,25.8% (inactive)
4,O=C1OC(c2ccc(Cl)cc2Cl)=N/C1=C\c1ccc(F)cc1,2% (inactive)
5,Cc1ccc(CNC(=O)C2(C)CCCN(C(=O)CC(C)C)C2)cc1 (centres undefined),-7.13% (inactive)
6,Cc1cc(NC(=O)N2CC3CCCN3c3ccccc32)ccc1Br (centres undefined),87% (active)
7,N#CCSc1nc2c(c(=O)n1Cc1ccccc1)C1(CCCC1)Cc1ccccc1-2,-2.7% (inactive)
8,COc1cccc(C=C2Oc3c(ccc(O)c3CN3CC4CC(C3)c3cccc(=O)n3C4)C2=O)c1 (centres undefined),32.3% (inactive)
9,O=S1(=O)c2ccccc2S(=O)(=O)N1c1cc(F)ccc1F,6% (inactive)
10,COc1ccccc1OCCNC(=O)CSc1ccc(C(F)(F)F)cc1[N+](=O)[O-],2% (inactive)
11,O=C(COc1ccc(Br)cc1)Nc1ccc2c(c1)OCO2,0.4% (inactive)
12,O=[N+]([O-])c1ccc(SCCO)c2ncccc12,6% (inactive)
13,O=C(c1ccc([N+](=O)[O-])cc1)N1CCN(c2cccc(Cl)c2)CC1,13.1% (inactive)
14,O=[N+]([O-])c1ccc(N2CCN(CC3CC4C=CC3C4)CC2)cc1 (centres undefined),19.4% (inactive)
15,Cc1nnc2ccc(NC(=O)NCc3ccc(F)cc3)cn12,-6.1% (inactive)
16,CC(=O)NCCN1C(=O)C(=O)C(=C(O)c2ccc(Cl)cc2)C1c1ccc(Br)cc1 (centres undefined),-0.6% (inactive)
17,COc1ccc(C(=O)N2CCC(c3nc(C(=O)N4CCSCC4)c(C)o3)CC2)cc1F,5.94% (inactive)
18,CCn1c(N2CCCC(C(=O)NCc3cccc(C)c3)C2)cc(=O)n(C)c1=O (centres undefined),7.32% (inactive)
19,COc1ccc(CCNc2nc(C)nc3sc(C)cc23)cc1OC,0% (inactive)
20,COc1ccc(N2C(=O)C3CCCN3C2c2cccs2)cc1 (centres undefined),-7.68% (inactive)
21,CN1CCCc2cc(C(CNC(=O)C(=O)NC3CCCCC3)N(C)C)ccc21 (centres undefined),5.1% (inactive)
22,Cn1cc(CCN2CCN(C(=O)c3ccc(C(F)(F)F)cc3)CC2)c2cccnc21,54.6% (active)
23,CC(C)c1ccc(OCC(=O)Nc2ccccc2[N+](=O)[O-])cc1,3.8% (inactive)
24,NNc1nc2sc3c(c2c(=O)n1Cc1ccccc1)CCCC3,79.8% (active)

row,SMILES,inhibition
1,CN1CC=C2C(C#N)=C(N)C(C#N)(C#N)C(c3ccc(F)cc3)C2C1 (centres undefined),6% (inactive)
2,Cc1cc(C2CCCN2C(=O)c2cc(-c3ccccc3F)no2)no1 (centres undefined),-0.13% (inactive)
3,CC(=O)N(C)C1(C(=O)NC2CCCCC2)CCCCC1,4% (inactive)
4,CCCC(=O)N1CCN(c2nc3c(s2)c(C)nn3-c2ccc(F)cc2)CC1,0.3% (inactive)
5,O=S(=O)(NCCc1ccc(F)cc1)c1ccc(F)cc1,-3.6% (inactive)
6,CCn1c(=NC(=O)c2ccc(S(=O)(=O)N(C)C)cc2)sc2cc(F)ccc21,3% (inactive)
7,COc1ccc(SC[C@H](Cc2ccccc2)N2CCN(CCc3ccccc3)CCC2=O)cc1,92.2% (active)
8,CCC(CC)C(=O)N1CCc2c(c(-c3nnc(-c4ccccc4Cl)o3)nn2C)C1,6.42% (inactive)
9,O=C(c1ccccc1)c1cc(S(=O)(=O)C(F)(F)F)ccc1[N+](=O)[O-],34% (inactive)
10,Cc1ccc(C(O)=C2C(=O)C(=O)N(c3ncccn3)C2c2cccc(Br)c2)cc1 (centres undefined),51.6% (active)
11,CCN1C(=Cc2cc[n+](-c3ccccc3)cc2)C=Cc2ccccc21,65% (active)
12,COc1ncccc1CNC(=O)c1cccs1,-2.2% (inactive)
13,O=C(c1ccc2c(c1)OCO2)N1CCC(n2nc(-c3ccsc3)ccc2=O)CC1,98% (active)
14,C=CCn1c(=O)c2cnc(-c3ccc(Cl)cc3)nc2n(C)c1=O,-3.7% (inactive)
15,CCCNC(=O)C1CN(C(=O)c2ccccc2F)CC1c1cccc(F)c1 (centres undefined),-5.9% (inactive)
16,O=S1(=O)CC(N2CCN(Cc3ccccc3F)CC2)CN1Cc1cn(Cc2cccc(C(F)(F)F)c2)nn1 (centres undefined),6.8% (inactive)
17,CNC(=O)C1CCN(Cc2cc3ccccc3n2Cc2ccc(F)cc2)CC1,85.1% (active)
18,C=CCn1c(-c2ccccc2)csc1=Nc1ccc(O)cc1,69% (active)
19,O=C1CC(c2ccccc2Cl)=Nc2ccccc2N1,5% (inactive)
20,CCn1cc(-c2ccc(F)cc2)cc1C(=O)NC(C)c1cccnc1 (centres undefined),50.5% (active)
21,COc1ccc(CNC(=O)C(=O)Nc2ccc(OC)cc2)cc1,-2.2% (inactive)
22,CC(C)(c1ccccc1)c1ccc(OCC(=O)Nc2ncn[nH]2)cc1,16% (inactive)

# Reference: PubChem BioAssay AID1671202 (University of Kansas High Throughput Screening Laboratory, 2021)
